# Measured values reported in the supplement of paper PMC10981050.
# Where “and” joins values, the source holds several entries; their conditions need not be identical. Equal values may be shown once. Where a name gives a salt, the structure may show the parent alone.
# Key:
# Experiment in all cases: cell viability relative to vehicle control; higher = less cytotoxic
# Conditions in all cases: 10 µM
# [1] = test system: K562
# How it was run: (§1)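 Each screen used CRISPR-edited mutant and wild-type clones from four leukaemia lines. Compounds were acoustically dispensed at a single 10 µM dose, and CellTiter-Glo luminescence was read after 48 h with the supernatant first removed. Viability was analysed in Genedata Screener and given as percent of the on-plate vehicle control.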
# [2] = test system: MARIMO
# How it was run: as §1
# [3] = test system: MOLM14
# How it was run: as §1
# [4] = test system: OCI-AML2
# How it was run: as §1
SMILES,cell viability ([1]; SRSF2 genotype: SRSF2 P95H/wt),cell viability ([1]; SRSF2 genotype: SRSF2 wt/wt) [%],cell viability ([2]; SRSF2 genotype: SRSF2 P95H/wt) [%],cell viability ([2]; SRSF2 genotype: SRSF2 wt/wt) [%],cell viability ([3]; SRSF2 genotype: SRSF2 P95H/wt) [%],cell viability ([3]; SRSF2 genotype: SRSF2 wt/wt) [%],cell viability ([4]; SRSF2 genotype: P95H/wt) [%],cell viability ([4]; SRSF2 genotype: wt/wt) [%]
CCOC(=O)[C@H](CCc1ccccc1)N[C@@H](C)C(=O)N1Cc2ccccc2C[C@H]1C(=O)O [Quinapril hydrochloride (Accupril)],97.3% and 108%,106,102,106,104,103,107,104
CC(C)(C)c1cc(/C=C(\C#N)C(N)=S)cc(C(C)(C)C)c1O [Tyrphostin AG 879 (AG 879)],22.1% and 17.9%,25.2,73.5,68.3,20.1,14.8,7.33,15.8
COc1cc(C(=O)OCCCCNC(=N)N)cc(OC)c1O [Leonurine],105% and 99%,95.2,98.4,112,95.2,104,94.4,107
C=CCc1cc(OC)c(O)c(C(=O)NCCO)c1 [Alibendol],100% and 103%,103,98.2,104,98.2,102,100,112
CCOC(=O)c1c(CSc2ccccc2)n(C)c2cc(Br)c(O)c(CN(C)C)c12 [Arbidol HCl],50.6% and 70.1%,61.6,48,54.8,47.8,32.9,53.5,43.8
Cc1ccc([C@@H]2O[C@H](CO)[C@@H](O)[C@H](O)[C@H]2O)cc1Cc1ccc(-c2ccc(F)cc2)s1 [Canagliflozin],93.4% and 99.1%,99.7,99,90.3,102,102,102,97.1
"C[C@H](Nc1ncnc2nc[nH]c12)c1cc2cccc(Cl)c2c(=O)n1-c1ccccc1 [Duvelisib (IPI-145, INK1197)]",93.1% and 95.6%,94.3,67.6,62.3,50.2,51.6,28.7,38
CC[C@H](c1ccc(O)cc1)[C@@H](CC)c1ccc(O)cc1 [Hexestrol (Bibenzyl)],96.8% and 102%,96.9,94.6,101,99.7,103,100,91.9
Cc1[nH]c2ccccc2c1CCNC(=O)c1cccs1,92% and 93.8%,100,90,97.2,106,99.4,94.5,97.4
C[C@H](O)[C@H](O)[C@@H](O)[C@@H](O)C=O [L (+)-Rhamnose Monohydrate],99.9% and 97.2%,100,102,106,99,105,99.3,94.1
CN(C)CC(c1ccc(O)cc1)C1(O)CCCCC1 (stereo not given) [Desvenlafaxine],96.7% and 97.5%,101,102,102,98.1,100,100,99.3
CN1Cc2c(ccc3c2OCO3)[C@@]2(C)[C@@H](O)Cc3cc4c(cc3[C@@H]12)OCO4 [Corynoline],18.7% and 28.5%,24.2,8.07,9.1,8.94,3.23,5.69,13
NC(=O)c1cnc(N[C@@H]2CCCC[C@@H]2N)nc1Nc1cccc(-n2nccn2)c1,16.9% and 18.1%,15.9,16,12.6,2.43,1.83,0.51,3.84
COc1ccc(C(=O)C2CCN(CC(=O)N(Cc3nc4c(c(=O)[nH]3)COCC4)CC3CC3)CC2)cc1,110% and 104%,102,108,110,109,102,98.8,109
CC(NC(=O)C(Cc1ccccc1)NC(=O)OCc1ccccc1)C(=O)CF (stereo not given),102% and 101%,96,92.9,111,94.3,101,98.8,94.9
C[C@@]1(CO)C[C@@H](O)C[C@@]2(C)[C@@H]3CC[C@](C)([C@@H](O)CO)C=C3CC[C@H]12 [Kirenol],98.1% and 101%,97.7,89.3,96.2,107,104,94.6,101
CC(C)OC(=O)CCC/C=C\C[C@@H]1[C@@H](/C=C/[C@@H](O)COc2cccc(C(F)(F)F)c2)[C@H](O)C[C@@H]1O [Travoprost],67.1% and 66.4%,65,57.9,40.1,79.1,94.4,23.5,37.8
O=C(O)c1ccc(-c2ccc(C=C3SC(=S)N(Cc4ccccc4)C3=O)o2)cc1 [Leukadherin-1],89.1% and 83.5%,82.9,85.4,96.4,82.3,91.9,89,112
Nc1ncccc1-c1nc2ccc(-c3ccccc3)nc2n1-c1ccc(C2(N)CCC2)cc1 [Miransertib (ARQ 092)HCl],35.5% and 48%,30.4,75.3,72.4,39.3,48.1,33,49.2
CNC(=O)c1c(C)oc2cc(Oc3ncnc4cc(OC)c(OC)cc34)ccc12 [Fruquintinib],101% and 96.7%,97.1,98.6,99.7,95.8,105,84.3,85.4
